# Test results as given in PubChem BioAssay (NCATS).
# Results filed as inconclusive are left out. Calls of active or inactive are those of the source. Calls come from the whole dose curve; as a rule, active = well fitted inhibition curve with a large enough effect; inconclusive = small, poorly fitted or top-dose-only effect; inactive = flat fitted curve, though single readings scatter.
# Target: Calcium and integrin-binding protein 1 (Homo sapiens) (UniProt Q99828)
# Test: Primary qHTS for Identification of Calcium Integrin Binding Protein 1 (CIB1) Competitor (AID 1508620); note: top concentration of the series differs between compounds
# Conditions: CIB1-GST / FITC-alphaIIb peptide fluorescence polarization; series mostly up to 114 µM; activity change, negative = inhibition: at the top concentration
# Outline: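 Fluorescence polarization competition: GST-tagged CIB1 (1 uM final) preincubated with compound 15 min at room temperature, then FITC-labelled alphaIIb peptide (100 nM final) added. After 15 min at room temperature, polarization read at Ex 480/Em 540.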
# % is set by controls: 0 for no effect and ±100 for the full control effect.
# Calcium and integrin-binding protein 1 (Homo sapiens), sequence (Q99828 whole entry, looked up): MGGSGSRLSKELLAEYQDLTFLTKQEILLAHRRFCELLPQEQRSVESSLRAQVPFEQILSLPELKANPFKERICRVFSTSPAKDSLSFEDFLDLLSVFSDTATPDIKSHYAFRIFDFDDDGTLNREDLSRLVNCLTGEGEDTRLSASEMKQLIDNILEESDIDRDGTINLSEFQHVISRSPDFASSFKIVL
row,SMILES,"activity change, negative = inhibition"
1,O=C(O)c1ccc2c(c1)C(=O)N([C@H](Cc1ccc(O)c(O)c1)C(=O)O)C2=O,-3.04% (inactive)
2,COc1ccc(-c2nnc3n2N=C(c2cc(OC)ccc2OC)CS3)c(OC)c1,-1.15% (inactive)
3,Fc1ccc(-c2ccc(CNc3nc(-c4ccccc4C(F)(F)F)nc4ccccc34)cc2)cc1C(F)(F)F,-8.26% (inactive)
4,O=C(O)c1ccccc1OC1=NS(=O)(=O)c2ccccc21,1.4% (inactive)
5,COc1ccc(CN(Cc2ccccc2)C(=O)c2ccccc2O)cc1,2.91% (inactive)
6,O=S(=O)(c1ccc2c(c1)OCCO2)N1CCCN(S(=O)(=O)c2c(F)cccc2F)CC1,6.16% (inactive)
7,O=C1Cc2cc(S(=O)(=O)N3CCN(c4ccc(F)cc4)CC3)ccc2N1,3.72% [at 228 µM] (inactive)
8,Cc1ccc(NS(=O)(=O)c2cc3c(cc2Br)NC(=O)CO3)cc1C,8.51% (inactive)
9,Cc1ccc(NS(=O)(=O)c2ccc(N3CCCC3=O)cc2)cc1C,4.41% (inactive)
10,Nc1cccc(CNc2ccc(S(=O)(=O)Nc3nccs3)cc2)c1O,-17.1% [at 30.2 µM] (inactive)
11,COc1ccc(-c2ccc3ncnc(N(C)Cc4csc(C)n4)c3c2)cc1OC,-1.4% (inactive)
12,Cc1ccc(-c2ccc(=O)n(CC(=O)N(C)C(C)c3cccs3)n2)cc1 (stereo not drawn),-7.22% (inactive)
13,N#Cc1ccc(-c2ccc(CNc3ccc(N4CCC(C#N)CC4)cc3)o2)cc1,-11.1% (inactive)
14,Cc1ccc(OCCn2c(CCNC(=O)/C=C/c3ccccc3Br)nc3ccccc32)cc1,27.3% (inactive)
15,O=C(Nc1nnc(-c2ccncc2)s1)Nc1ccc(Cl)cc1F,4.95% (inactive)
16,CCN(CC)c1ccc(NC(=O)Nc2ccc(C(C)=O)cc2)cc1,-7.76% (inactive)
17,CCCCCNc1oc(-c2cccc3ccccc23)nc1C#N,2.34% (inactive)
18,Brc1ccccc1-c1nc(NCc2ccc(-c3cccnc3)cc2)c2ccccc2n1,5.55% (inactive)
19,Cc1cc(N[S+](=O)([O-])c2ccc(NC(=O)Cc3ccc(F)c(F)c3)cc2)no1,-5.75% (inactive)
20,CCc1nnc(-c2cnn(C)c2N)n1CCCn1ccnc1,-0.903% (inactive)
21,O=C(NC(c1ccco1)c1cc(Cl)c2cccnc2c1O)c1ccc(F)c(F)c1 (stereo not drawn),-6.74% (inactive)
22,CCOC(=O)C1CCN(C(=O)C(C)(C)NC(=O)Nc2ccc3sccc3c2)CC1,-9.54% (inactive)
23,O=C1CCCC2=C1C(c1[nH]ncc1Cl)N=C(Nc1nc3cc([S+](=O)([O-])N4CCOCC4)ccc3o1)N2 (stereo not drawn),-6.32% (inactive)
